According to PubChem BioAssay AID1159580 (chemical genetic matrix, 2015):
Several values for one entry are separate records, joined by “and”; a condition that tells them apart may be missing. Equal entries are not always repeated. In all, about 5,500 compounds went through this assay and about 2,000 (36%) were called active. Roughly 18% stayed inconclusive and do not appear here. Cut-off read from the data, not from the text of the source: active = normalized growth mostly below about 0.91 (no sharp cut-off); inconclusive = no clear call, values can overlap the other calls; inactive = mostly above about 0.92. This is one part of the list.

Assay: chemical genetic growth profiling, strain panel (AID 1159580);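 note: tested at 20 µM; growth read once vehicle control cultures reached saturation at 30 °C; 1 = growth at the plate median or of vehicle wells; lower values mean less growth of the strain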
Settings: S. cerevisiae deletion strains, growth OD

Measured: normalized growth

CC(=O)CCCCn1c(=O)c2c(ncn2C)n(C)c1=O
inactive: locus YAL013W, strain DEP1, active compounds read low 1.02 | locus YAL021C, strain ccr4, active compounds read low 1.01 | locus YAL026C, strain drs2, active compounds read low 1.01 | locus YAL030W, strain snc1, active compounds read low 1.01 | locus YAL040C, strain CLN3, active compounds read low 1 | locus YBL061C, strain skt5, active compounds read low 1.01 | locus YBR009C, strain hhf1, active compounds read low 1.02 | locus YBR021W, strain FUR4, active compounds read low 0.991 | locus YBR023C, strain chs3, active compounds read low 1.01 | locus YBR171W, strain sec66, active compounds read low 1.04 | locus YBR229C, strain ROT2, active compounds read low 1.02 | locus YBR231C, strain swc5, active compounds read low 1.03 | locus YBR279W, strain paf1, active compounds read low 1 | locus YCL011C, strain gbp2, active compounds read low 1.01 | locus YCL016C, strain dcc1, active compounds read low 1.01 | locus YCL029C, strain bik1, active compounds read low 1.01 | locus YCL061C, strain MRC1 (second series), active compounds read low 1.01 | locus YCL061C, strain MRC1, active compounds read low 1.01 | locus YCL069W, strain vba3, active compounds read low 1 | locus YCR088W, strain abp1, active compounds read low 1.01 | locus YDL005C, strain med2, active compounds read low 1.01 | locus YDL035C, strain GPR1, active compounds read low 1.01 | locus YDL040C, strain nat1, active compounds read low 1.01 | locus YDL074C, strain BRE1, active compounds read low 1.04 | locus YDL101C, strain DUN1, active compounds read low 1.02 | locus YDL185W, strain tfp1, active compounds read low 0.999 | locus YDL192W, strain arf1, active compounds read low 1 | locus YDR001C, strain nth1, active compounds read low 1.01 | locus YDR069C, strain doa4, active compounds read low 1.03 | locus YDR101C, strain arx1, active compounds read low 1.01 | locus YDR137W, strain rgp1, active compounds read low 1.03 | locus YDR150W, strain NUM1, active compounds read low 1.02 and 0.998 | locus YDR159W, strain sac3, active compounds read low 1.03 | locus YDR162C, strain NBP2, active compounds read low 1.01 | locus YDR195W, strain ref2 1.02 | locus YDR297W, strain sur2, active compounds read low 1.01 | locus YDR318W, strain mcm21, active compounds read low 0.993 | locus YDR334W, strain swr1, active compounds read low 1.02 | locus YDR335W, strain msn5, active compounds read low 1.01 | locus YDR363W, strain ESC2, active compounds read low 1 | locus YDR388W, active compounds read low 0.999 | locus YDR392W, strain spt3, active compounds read low 1.02 | locus YDR502C, strain sam2, active compounds read low 1.01 | locus YEL003W, strain gim4, active compounds read low 1.01 | locus YEL037C, strain rad23, active compounds read low 1.01 | locus YEL061C, strain CIN8 (second series), active compounds read low 1.01 | locus YEL061C, strain CIN8, active compounds read low 1.01 | locus YER002W, strain NOP16, active compounds read low 1.03 | locus YER015W, strain faa2, active compounds read low 1.02 | locus YER016W, strain bim1, active compounds read low 1.01 | locus YER110C, active compounds read low 0.992 | locus YER111C, strain swi4, active compounds read low 1.03 | locus YER155C, strain BEM2 (second series), active compounds read low 1.02 | locus YER155C, strain BEM2, active compounds read low 1.01 | locus YER167W, strain BCK2, active compounds read low 1 | locus YFR010W, strain ubp6, active compounds read low 1.01 | locus YGL078C, strain dbp3, active compounds read low 1.01 | locus YGL086W, strain mad1, active compounds read low 1.01 | locus YGL167C, strain pmr1, active compounds read low 1.02 | locus YGL173C, strain kem1, active compounds read low 1.02 | locus YGL227W, strain vid30, active compounds read low 1.01 | locus YGL240W, strain doc1, active compounds read low 1.03 | locus YGL248W, strain PDE1, active compounds read low 1.03 | locus YGL253W, strain hxk2, active compounds read low 1.02 | locus YGR078C, strain PAC10, active compounds read low 1.02 | locus YGR135W, strain pre9, active compounds read low 0.967 | locus YGR229C, strain SMI1, active compounds read low 1.02 | locus YGR252W, strain gcn5, active compounds read low 0.983 | locus YHR013C, strain ard1, active compounds read low 1.04 | locus YHR027C, strain rpn1, active compounds read low 1.02 | locus YHR030C, strain SLT2, active compounds read low 1.02 and 0.994 | locus YHR079C, strain IRE1 (second series), active compounds read low 1.01 | locus YHR079C, strain IRE1, active compounds read low 0.99 | locus YHR094C, strain hxt1, active compounds read low 0.995 | locus YHR129C, strain ARP1, active compounds read low 1.02 | locus YHR142W, strain chs7, active compounds read low 1.01 | locus YHR200W, strain rpn10, active compounds read low 1 | locus YIL066C, strain RNR3, active compounds read low 1.03 | locus YIL073C, strain SPO22, active compounds read low 0.971 | locus YIL125W, strain kgd1, active compounds read low 0.999 | locus YIR030C, strain dcg1, active compounds read low 1.01 | locus YJL092W, strain hpr5, active compounds read low 1.01 | locus YJL095W, strain BCK1 (second series), active compounds read low 1 | locus YJL095W, strain BCK1, active compounds read low 1.03 and 0.986 | locus YJL115W, strain asf1, active compounds read low 1.01 | locus YJL129C, strain trk1, active compounds read low 1.03 | locus YJL134W, strain LCB3, active compounds read low 1 | locus YJL154C, strain vps35, active compounds read low 1.01 | locus YJL164C, strain tpk1, active compounds read low 1.02 | locus YJL166W, strain qcr8, active compounds read low 1.01 | locus YJL168C, strain set2, active compounds read low 0.99 | locus YJL187C, strain SWE1 (second series), active compounds read low 1.03 | locus YJL187C, strain SWE1, active compounds read low 1.01 | locus YJR043C, strain POL32, active compounds read low 1.04
